Measured values from PubChem BioAssay (NCI).
“And” between values parts separate entries of the source, which are not always exact repeats. Identical values can stand only once. About 83,000 compounds went through this panel and 20% of them were active in at least one assay; those are over-represented in the sample as a whole.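 Activity criterion: percent growth below 10, measured after cells in 96-well plates were exposed to a single compound concentration for 48 hours.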 The source made the active and inactive calls.

The compounds below were run on MDA-MB-468 breast (assay: NCI-60 one-dose screen, 48 h (100 = growth as untreated, 0 = no growth, -100 = all killed)). Conditions: 10 µM unless noted.

Compound | growth
COc1ccc(/C(C#N)=C/c2ccccn2)cc1 | 89% (inactive) and 82% (inactive)
NC(=N\N=C/Cc1ccccc1)/C(N)=N\N=C\Cc1ccccc1 | 112% (inactive)
CCOC(=O)C#Cc1c(C(=O)OCC)nnn1Cc1ccc([N+](=O)[O-])cc1 | -19.6% (active)
COc1ccc2cc(C3=CC(=O)CCC3)ccc2c1 | 100% (inactive)
O=c1sn(-c2cccc3ccccc23)c(=O)n1Cc1ccccc1 | 106% (inactive)
